TDP1 cell CPT: growth inhibition of DT40 Tdp1-/-;hTDP1 cells with camptothecin (screen for TDP1 inhibitors). chicken DT40 Tdp1-/-;hTDP1 cells + 20 nM CPT, ATP luminescence, 48 h. Potency, µM (top dose mostly 46.2 µM), for inactives: top-dose activity change, negative = growth inhibition, hits mostly inhibitors. 420,000 compounds, 12% hits. AID 686979; also: % is scaled to controls: 0 for no effect and ±100 for the full control effect; nearly all actives have a fitted effect of over 55% in size
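Chicken DT40 Tdp1-/- cells complemented with human TDP1, 400 cells/well, exposed to compounds plus 20 nM camptothecin for at least 48 h at 37 C; viability read as ATP content by CellTiter-Glo luminescence.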
HepG2 viability: counter-screen for TGF-b inhibitors: cytotoxicity in HepG2 cells; HepG2 CAGA-GFP viability, ATP luminescence, 18 h; Potency, µM (highest dose often 46.1 µM), without a hit: top-dose activity change, negative = cytotoxicity, most hits filed as cytotoxic; 410,000 compounds, 0.76% hits; AID 588856
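CellTiter-Glo luminescence gave cytotoxicity after 18 hours at 37 degrees C. The cells were HepG2 CAGA-GFP in 1% FBS DMEM, stimulated with 500 pg/mL TGF-beta after compound addition. %Activity was normalised to no-cell wells (complete cell-killing) and DMSO (no toxicity), and curves were fitted and classified.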
TGFb SMAD3 inh: TGF-b pathway inhibition; HepG2 CAGA-GFP TGF-b/SMAD3 reporter, GFP fluorescence, 18 h; TGF-beta stimulated, 500 pg/mL final; Potency, µM (top dose mostly 46.1 µM), for the others: at the top dose activity, negative = inhibition, most hits filed as inhibitors; 410,000 compounds, 1.2% hits; also: % is scaled to controls: 0 for no effect and ±100 for the full control effect; nearly all actives have a fitted effect of over 65% in size
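First, reporter cells (HEPG2 CAGA-GFP) rested 2 h at 37 degrees C. Next, compounds were pinned in and TGF-beta added to 500 pg/mL final. After 18 h, GFP was imaged per cell and summed per well.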
S2 tox: viability counter-screen for ATXN expression inhibitors | S2 cells (HEK-293 line with an ATXN2-luciferase reporter) viability, CellTiter-Fluor protease fluorescence, 24 h | Potency, µM (titrated, usually from 56.7 µM), hits mostly cytotoxic | 400,000 compounds, 0.49% hits | AID 651635; also: nearly all actives have a fitted effect of over 40% in size
ATXN2 expr inh: ATXN2 expression inhibition; HEK-293 ATXN2-luciferase reporter, luminescence, 24 h; Potency, µM (doses to about 57 µM), without a hit: at the top dose activity change, negative = inhibition, hits mostly inhibitors; 360,000 compounds, 0.72% hits; AID 1745845; also: % is scaled to controls: 0 for no effect and ±100 for the full control effect; nearly all actives have a fitted effect of over 55% in size
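ATXN2-luciferase reporter cells (luciferase flanked by upstream and downstream ATXN2 gene portions) were treated 24 h at 37 °C with compounds at up to 57 uM. SteadyGlo luminescence gave expression; GF-AFC fluorescence gave viability.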
DT40 TDP1 no CPT: qHTS for Inhibitors of human tyrosyl-DNA phosphodiesterase 1 (TDP1): qHTS in cells in absence of CPT | AID 686978, 2013 | DT40 Tdp1-/- hTDP1 cells, no CPT, ATP luminescence, 48 h | 420,000 compounds, 15% hits | Potency, µM (doses to about 46.2 µM), without a hit: at the highest dose activity change, negative = growth inhibition, actives largely listed as inhibitors; also: % is scaled to controls: 0 for no effect and ±100 for the full control effect; nearly all actives have a fitted effect of over 55% in size
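Readout: luminescence from CellTiter-Glo after 30 min in the dark at RT. Cells: DT40 Tdp1-/- with stable hTDP1, 400/well. Exposure: compounds alone, ≥48 hr, 37 °C.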
* marks the source's active call; other numbers are inactive results; i = inactive; ? = inconclusive; / = no result given; ! = not active in a repeat; [ ] = remark or other dose. Only some compounds are listed: those with a hit (about 17% of all), similar ones and a draw of the others. Calls follow the shape of the dose curve; as a rule, active = well fitted curve in the direction sought with a large enough effect; inconclusive = small, poorly fitted or top-dose-only effect, or another doubt; inactive = no such curve, though single readings can be large; an effect the other way counts as inactive or inconclusive. Potency is read from the fitted curve at half-maximal effect.

SMILES | TDP1 cell CPT | HepG2 viability | TGFb SMAD3 inh | S2 tox | ATXN2 expr inh | DT40 TDP1 no CPT
O=C(c1ccc(F)cc1F)N1CCC(c2noc(-c3ccc(S(=O)(=O)N4CCCC4)cc3)n2)CC1 | -1% | -3% | 2% | / | / | ?
Cc1nc(N2C(=O)c3oc4ccccc4c(=O)c3C2c2cccc(OCCC(C)C)c2)sc1C (stereo not given) | 1% | 4% | -4% | i | 8% | -19%
CCN1C(=O)[C@H]2[C@@H](c3ccc(C)cc3)N3C(=O)N(c4ccccc4)C(=O)[C@@]3(Cc3ccc(Cl)cc3)[C@H]2C1=O | ? | -49% | -16% | i | -2% | ?
CCOC(=O)c1c(-c2cccc([N+](=O)[O-])c2)csc1NC(=O)C1CC1 | 18µM* | -26% | -1% | i | -32% | 21µM*
O=C1CN(C(=O)c2cc3ccccc3oc2=O)C(c2ccc(F)cc2)c2cc(F)ccc2N1 (stereo not given) | ? | 1% | -26% | i | -2% | -15%
COc1cc2c(=O)c(C(=O)c3ccc(C)c(C)c3)cn(Cc3ccccc3F)c2cc1OC | 18µM* | 4% | ? | ? | 10% | 16µM*
O=C1c2ccccc2C(=O)N1CCN1CCCCC1 | -27% | 2% | -14% | i | 7% | -11%
Cc1ccc(NC(=S)Nc2cccc3cnccc23)cc1C | ? | -16% | ? | i | -23% | ?
COC(=O)[C@]12CCCCC=C1N(Cc1ccccc1)C(=O)[C@H](CC(=O)NCc1ccccc1)C2 | ? | / | / | i | -10% | ?
O=C(CCCN1C(=O)/C(=C/c2ccccc2Cl)SC1=S)Nc1ccccn1 | ? | -15% | ? | i | 17µM* | ?
Cc1ccc2oc3c(c(=O)c2c1)C(c1ccccc1F)N(CCCN(C)C)C3=O (stereo not given) | -11% | -9% | -4% | / | / | -2%
CCOc1ccc(N(CC(=O)Nc2ccccc2OC)S(C)(=O)=O)cc1 | ? | -1% | -3% | ? | / | ?
O=C(O)c1cccc(NC(=O)c2cccc(S(=O)(=O)N3CCc4ccccc4C3)c2)c1 | -6% | -2% | -1% | i | -28% | 15%
COc1ccccc1NC(=O)c1ccc(CSc2ccccc2)o1 | ? | -36% | -33% | i | 8% | -19%
CCC1CCCCN1CCCNC(=O)c1ccc2c(c1)N(Cc1ccc(F)cc1)C(=O)c1ccccc1S2=O (stereo not given) | ? | -59% | ? | ? | ? | ?
COC(=O)[C@]1(C)CCC[C@@]2(C)C3CC[C@@]4(C)C[C@]3(CCC21)CC(=O)N4 (stereo not given in full) | ? | -15% | -38% | i | -1% | ?
COc1ccc(Cl)cc1-c1cc(C(=O)Nc2ccc(C(C)(C)C)cc2)[nH]n1 | 21µM* | -24% | 20% | ? | 5% | 15µM*
O=C(Nc1ccc(Cl)c(Cl)c1)Nc1nccs1 | 2.1µM* | 11µM* | ? | ? | / | 0.82µM*
COc1ccc2sc(N(CCCN(C)C)C(=O)c3ccc(S(=O)(=O)N4CCc5ccccc5C4)cc3)nc2c1 | 4.1µM* | -76% | 16µM* | ? | ? | 4.6µM*
Cc1ccc(C2c3c(oc4ccccc4c3=O)C(=O)N2CCCN2CCOCC2)o1 (stereo not given) | -22% | -1% | -18% | i | 24% | -5%
Cc1ccc(C)c(S(=O)(=O)c2c[nH]c(=S)[nH]c2=O)c1 | 2% | -2% | -1% | i | / | -2%
COc1ccc(-n2nc(C(=O)NCC(=O)NCCc3ccc(OC)c(OC)c3)c3ccccc3c2=O)cc1Cl | ? | -33% | 14% | ? | -14% | 13µM*
O=C(C[C@@H]1C=C[C@H](NS(=O)(=O)c2ccccc2F)[C@@H](CO)O1)NCCCN1CCOCC1 | -6% | / | / | / | / | 6%
CC(C)(C)OC(=O)NCCCC[C@H](NC(=O)c1[nH]cnc1C(=O)Nc1ccc(CNC(=O)OC(C)(C)C)cc1)C(=O)OC(C)(C)C | 5.8µM* | -4% | -25% | ? | 0% | 4.6µM*
Cc1ccc(Cn2c(SCc3ccc(C(=O)N4CCCCCC4)cc3)nc3ccncc32)cc1 | ? | -40% | 10µM* | ? | ? | 21µM*
SMILES | TDP1 cell CPT | HepG2 viability | TGFb SMAD3 inh | S2 tox | ATXN2 expr inh | DT40 TDP1 no CPT
NS(=O)(=O)c1ccc(NC(=O)c2cnn3c2NC(=C2CC2)C=C3C(F)F)cc1 | -27% | -29% | -24% | / | / | -7%
CCOC(=O)[C@]12CCCC=C1N(Cc1ccccc1)C(=O)[C@H](CC(=O)NCc1cccc3ccccc13)C2 | 18µM* | / | / | / | / | -30%
COc1ccccc1NC1=C(Cl)C(=O)OC1OC(=O)c1ccco1 (stereo not given) | 23µM* | -22% | -3% | i | -9% | 21µM*
O=C(Nc1ccc(-c2nc3ccccc3o2)c(O)c1)c1ccccc1 | ? | 5% | 19% | ? | 22% | 18µM*
COc1cnc(-c2ccccn2)nc1Sc1ccccc1Cl | 1.5µM* | -17% | -8% | ? | ? | 1µM*
c1ccc(CCCN2CCN(c3ccccc3)CC2)cc1 | 13% | -19% | -1% | ? | 0% | -7%
CCOC(=O)C1=C(CNCc2ccc(C)cc2)NC(=O)NC1c1ccc(OC)cc1 (stereo not given) | 21µM* | -6% | -8% | ? | -26% | 21µM*
O=c1c2ccccc2nc2n1-c1ccccc1CCC2 | ? | 8% | 1% | i | 1% | 16µM*
COc1ccc(Br)cc1CNC(=O)c1cc2n(n1)CCCN(Cc1ccc(C)cc1)C2=O | ? | -18% | ? | ? | -19% | ?
O=C(Nc1ccc(Oc2ccccc2)cc1)c1ccc2sc([C@H]3C[C@H](O)[C@@H](CO)O3)nc2c1 | ? | -28% | -1% | ? | ? | 21µM*
CC1Cc2nc(SCC(=O)N3CCN(c4ccccc4)CC3)n(C)c(=O)c2S1 (stereo not given) | ? | -45% | -10% | i | -13% | 13µM*
COc1ccccc1N1CCN(C(=O)[C@H](C)NS(=O)(=O)c2ccc3c(c2)OCCCO3)CC1 | -13% | 0% | 7% | i | -6% | 0%
Cc1ccc(CN(Cc2ccccc2)C(=S)NCC(=O)NCc2cccnc2)o1 | ? | -15% | -22% | i | -23%[11.3 µM] | -11%
Cc1cccc(C)c1NC(=O)CSc1nc(-c2cccs2)cc(C(F)(F)F)n1 | 15µM* | 22% | 5% | ? | 8% | 18µM*
O=C(NC1CC1)C1CCN(C2CCN(C(=O)CCOc3ccccc3)CC2)CC1 | -2% | 6% | -8% | i | -14% | 28%
CCCCCC(=O)O[C@]1(C(C)=O)CC[C@H]2[C@@H]3CCC4=CC(=O)CC[C@]4(C)[C@H]3CC[C@@]21C | 26µM* | -37% | ? | 35µM*! | 28µM*! | 18µM*
Cc1sc(NC(=O)CSC2=NCCS2)nc1-c1ccccc1 | -23% | -30% | -4% | i | 26% | ?

Assay outcomes from PubChem BioAssay.
